Compound activity deposited in PubChem BioAssay by National Center for Advancing Translational Sciences (NCATS).
IMPase inh: membrane-permeable compound that blocks inositol monophosphatase; P97697; CHO-M1 cells, IP1 accumulation, HTRF TR-FRET ratio; inhibition (IP1 accumulation), % at 46.1 µM; 120,000 tested, under 10 active; active = well fitted curve in the direction sought with a large enough effect in the signal ratio, not every such curve was filed as active; inconclusive = small, poorly fitted or top-dose-only effect, or a change in a side signal; inactive = no such curve, though single readings can be large or run the other way; the % refers to the signal ratio;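 also: cells stimulated with carbachol in lithium chloride buffer; plate controls were DMSO basal wells for no effect and reference inhibitor wells for full effect; higher means more IMPase inhibition seen as more IP1 and lower FRET ratio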
Target sequence (P97697 whole entry, looked up): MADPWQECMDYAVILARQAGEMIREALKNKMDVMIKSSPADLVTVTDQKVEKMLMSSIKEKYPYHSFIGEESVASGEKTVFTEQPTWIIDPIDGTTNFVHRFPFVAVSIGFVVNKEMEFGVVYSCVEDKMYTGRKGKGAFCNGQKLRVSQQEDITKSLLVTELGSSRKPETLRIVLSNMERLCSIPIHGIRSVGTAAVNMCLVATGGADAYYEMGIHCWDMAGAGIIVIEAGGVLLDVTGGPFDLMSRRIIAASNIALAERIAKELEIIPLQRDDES
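Cellular IMPase inhibition is scored as a rise in cytosolic IP1, detected by competitive TR-FRET between d2-labelled IP1 and a europium anti-IP1 antibody. M1-expressing CHO cells were stimulated with carbachol for 30 min at 37C, with lithium (50 mM LiCl) present in the buffer.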
IMPase Li inh: cell-permeable IMPase inhibitors with lithium potentiation | CHO-M1 cells, IP1 TR-FRET (IP-One), carbachol + lithium | Potency, µM (top dose mostly 59.4 µM), for the others: at the highest dose activity, negative = IMPase inhibition, usual class: inhibitors | actives 0.35% (n = 210,000); active = well fitted curve in the direction sought with a large enough effect; inconclusive = small, poorly fitted or top-dose-only effect, or another doubt; inactive = no such curve, though single readings can be large; an effect the other way counts as inactive or inconclusive;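 also: IP1 builds up when IMPase is blocked and the TR-FRET signal falls; potency is read from the fitted curve at half-maximal effect; plate controls were basal vehicle for no effect and high inhibitor control for full effect; nearly all actives have a fitted effect of over 50% in size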
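Readout is a homogeneous TR-FRET IP1 immunoassay (Ex 320, Em 665 and 620), where raised cytosolic IP1 lowers signal. Cells were CHO-M1 treated 30 min at 37C with test compounds plus a little lithium; AC50 values came from Hill-equation fitting.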
PNC assembly inh: inhibitors of perinucleolar compartment assembly; PC3M PTB-GFP, PNC prevalence imaging, 16 h; stronger effect = lower value; activity change (PNC), negative = inhibition, % at 10 µM; actives 3.1% (n = 140,000);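 active = readout at or below -70, meaning at least 70% loss of cells showing the perinucleolar compartment, a nuclear body marking cancer cells; inconclusive = readout between -30 and a set limit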;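 also: plate controls were DMSO wells for no effect and camptothecin positive control wells for full effect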
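PC3M cells stably expressing PTB-GFP, 750–1000 cells/well, treated 16 h at 37 °C with compound (23 nl of library stock), in duplicate. After paraformaldehyde fixation and Hoechst stain, imaged at 20x; PNC prevalence scored by image analysis.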
ALDH1A1 block: inhibitors of human aldehyde dehydrogenase 1A1; actives 7.3% (n = 220,000); Purified ALDH1A1, NADH fluorescence, propionaldehyde substrate; AID 1030; Potency, µM (doses to about 75.3 µM), inactives show at the top dose activity, negative = inhibition, usual class: inhibitors;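 also: potency is read from the fitted curve at half-maximal effect; plate controls were no enzyme wells and a reference inhibitor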
HPGD inh: HPGD (human) dehydrogenase inhibition. P15428. purified HPGD, NADH fluorescence kinetic, PGE2 substrate. Potency, µM, for the others: at the highest dose activity change, negative = inhibition, actives largely listed as inhibitors. actives 4.3% (n = 150,000); also: potency is read from the fitted curve at half-maximal effect
Target sequence (P15428 whole entry, looked up): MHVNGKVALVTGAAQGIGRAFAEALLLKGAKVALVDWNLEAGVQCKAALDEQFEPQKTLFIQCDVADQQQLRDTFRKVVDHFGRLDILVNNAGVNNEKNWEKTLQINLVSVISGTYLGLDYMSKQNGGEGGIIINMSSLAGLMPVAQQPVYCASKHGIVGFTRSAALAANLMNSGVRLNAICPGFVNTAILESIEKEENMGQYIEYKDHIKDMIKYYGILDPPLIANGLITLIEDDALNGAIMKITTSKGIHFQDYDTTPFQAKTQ
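NADH formation kinetics: reaction with 30 uM PGE2 and 1 mM NAD+ (final), 20 nM enzyme, Tris-HCl pH 8 with Tween 20, after 15 min compound preincubation at room temperature. Fluorescence change, last versus first of five reads.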
NPSR antag: neuropeptide S receptor (human) antagonism, cAMP | Q6W5P4 | CHO-NPSR cells, cAMP TR-FRET, antagonist mode | Potency, µM (top dose mostly 38.3 µM), for inactives: at the top dose activity change, negative = inhibition, hits mostly inhibitors | actives 1% (n = 220,000) | AID 1461; active = well fitted curve in the direction sought with a large enough effect; inconclusive = small, poorly fitted or top-dose-only effect, or another doubt; inactive = no such curve, though single readings can be large; an effect the other way counts as inactive or inconclusive; also: potency is read from the fitted curve at half-maximal effect; nearly all actives have a fitted effect of over 50% in size
The depositor's hits bear a star; ? = inconclusive; . = not tested or not shown; [ ] = remark or other dose. Only some compounds are listed: those with a hit (about 11% of all), similar ones and a draw of the others. Unless noted, calls follow the shape of the dose curve; as a rule, active = well fitted inhibition curve with a large enough effect (not every such curve was filed as active); inconclusive = small, poorly fitted or top-dose-only effect, or another doubt; inactive = no such curve, though single readings can be large or run the other way. Unless noted, % is scaled to controls: 0 for no effect and ±100 for the full control effect.

SMILES	IMPase inh	IMPase Li inh	PNC assembly inh	ALDH1A1 block	HPGD inh	NPSR antag
COc1ccc(C[C@H]2CN3C(=NC[C@@H]3Cc3ccccc3)N2C[C@H](C)NC(=O)CCC2CCCCC2)cc1	.	.	.	.	.	-27%
CCNCC(O)COCC(O)CNCC (stereo not given)	2	-4%[38.3 µM]	10	5%	1%	-7%[46.1 µM]
COc1ccc(CNC(=O)C2CC(C)=C(C)CC2C(=O)O)cc1 (stereo not given)	-3	25%[38.3 µM]	-17	5%	-6%	-7%[46.1 µM]
COc1ccc(Cl)cc1C(=O)NC(=S)Nc1cc(-c2nc3ccccc3[nH]2)ccc1C	8	3%[38.3 µM]	9	4µM*	-17%	?
CCc1ccc2[nH]c(=O)c(C(c3nnnn3CCOC)N3CCN(c4ccccc4)CC3)cc2c1 (stereo not given)	12	-8%[38.3 µM]	-16	11µM*	-5%	-15%[46.1 µM]
Cc1ccc(-c2ccc(/C=C/C(=O)c3ccccc3)o2)cc1	-5	3%	?	3.2µM*	14µM*	-36%
O=C(CC12CC3CC(CC(C3)C1)C2)NC(=S)N1CCCCC1	-10	23%	19	20µM*	?	-37%
COC(=O)c1cc(C)sc1NC(=O)C1CC=CCC1C(=O)O (stereo not given)	?	11µM*	51	-9%	-16%	?
COc1ccc(CCN2C(=O)CC(Cc3ccccc3)C2=O)cc1OC (stereo not given)	.	.	.	.	.	-4%
Cc1ccc(CNC(=O)N2CCN(C)CC2)cc1	.	-1%	-7	4%	-11%	11%
Cc1cc(=O)[nH]c(N/N=C/c2cccs2)n1	.	3%	?	-14%	-14%	-1%
CN(C)CCNC(=O)c1ccc(COCC(F)(F)F)cc1	-9	17%[38.3 µM]	-5	4%	-8%	-7%[46.1 µM]
COc1cc([N+](=O)[O-])ccc1NC(=O)CCCOc1ccccc1	0	12%[38.3 µM]	15	-9%	-16%	-22%[46.1 µM]
Cc1ccc[n+](/C(C(=S)NCc2ccco2)=C(/[O-])c2ccccc2Cl)c1	-3	26%[38.3 µM]	-5	-1%	-8%	-7%[46.1 µM]
O=C(CCn1c(=O)sc2ccccc21)NCCCn1ccnc1	-2	10%	40	4%	1%	15%
Cn1c(=O)[nH]c(=O)c2c1nc(Br)n2CCSc1nc2ccccc2o1	-1	22%[38.3 µM]	29	?	-28%	4%[46.1 µM]
COc1ccc(S(=O)(=O)Nc2ccc(S(=O)(=O)N(C)C)cc2)cc1[N+](=O)[O-]	.	1%	-11	13µM*	-8%	2%
O=C(NC(C(=O)O)c1ccccc1)c1ccc(S(=O)(=O)N2CCOCC2)cc1 (stereo not given)	-2	22%[38.3 µM]	15	4%	3%	-9%[46.1 µM]
C/C(N)=C(/C#N)C(=O)CSc1nc2ccccc2c(=O)n1-c1ccccc1C	.	11%	-22	28µM*	-21%	-5%
COc1ccc(S(=O)(=O)NC(C)C(=O)O)cc1 (stereo not given)	1	23%[38.3 µM]	35	6%	-9%	2%[46.1 µM]
Cc1cc2cc(CN(Cc3ccc4c(c3)OCO4)Cc3nnnn3C3CCCC3)c(=O)[nH]c2cc1C	1	19%[38.3 µM]	39	22µM*	-26%	?
Cc1ccc(C(=O)O)cc1NC(=S)NC(=O)c1ccc(-c2ccc(Cl)cc2)o1	.	.	.	.	.	-33%
CC(=O)c1cccc(NC(=O)CC2Oc3ccc(C)cc3NC2=O)c1 (stereo not given)	7	0%[38.3 µM]	9	3.2µM*	1%	-1%[46.1 µM]
CN(C)C(CNC(=O)CCOc1ccccc1)c1ccco1 (stereo not given)	.	1%	.	0%	.	-8%
Cc1ccc(S(=O)(=O)CC(=O)N2CCCC2)cc1	-7	4%	-100*	2%	-14%	-1%[46.1 µM]
SMILES	IMPase inh	IMPase Li inh	PNC assembly inh	ALDH1A1 block	HPGD inh	NPSR antag
Cc1cc(=O)n2c(n1)NC(Nc1cccc(C)c1C)=NC2c1ccc(F)cc1 (stereo not given)	.	.	.	.	.	-1%
CNC(=O)Cc1csc2ccc(C)cc12	.	.	.	.	.	7%
CCC(=O)N(Cc1cc(=O)[nH]c2ccccc12)c1cccc(C)c1	12	-15%[38.3 µM]	2	40µM*	?	-13%[46.1 µM]
Cc1c(C(=O)N/N=C/c2ccc(N(C)C)cc2)[nH]c2ccc(Cl)cc12	.	-5%	-113*	?	-18%	3%
Nc1nnc(SCCCC(=O)c2ccc(Br)cc2)s1	9	-9%	-30	14%	3.5µM*	45%
CCONC(=NC)c1nonc1N	.	-3%	-9	9%	-2%	8%
Cc1cc(/C=c2\sc3nc4ccccc4n3c2=O)c(C)n1-c1ccc(C(=O)O)cc1	.	12%	.	?	.	-59%
C[N+](C)(C)CC=O	0	-5%	.	-7%	-7%	8%[46.1 µM]
COc1cc(/C=N/n2c(-c3ccccc3)n[nH]c2=S)ccc1O	.	.	.	25µM*	.	22%
CCn1c(SCC(=O)c2ccc3c(c2)OCCO3)nnc1-c1ccco1	-9	21%[38.3 µM]	-86*	?	?	-13%[46.1 µM]
N#CC1=C(N)NC(SCc2ccc(Cl)cc2)=C(C#N)C12CCCCC2	-16	24%[38.3 µM]	-27	13µM*	-25%	-25%[46.1 µM]
c1ccc(CSc2nnc(-c3cccs3)o2)cc1	4	10%[38.3 µM]	18	-5%	20µM*	-10%[46.1 µM]
Cc1ccccc1N1C(=O)c2cccc([N+](=O)[O-])c2C1=O	.	11%	.	7%	.	-9%
NC(=O)Cc1nc(-c2ccc(F)cc2)cs1	.	.	.	.	.	19%
O=C(NC1CC1)C1CCN(c2ccc(S(=O)(=O)N3CCOCC3)cc2Cl)CC1	3	0%[38.3 µM]	-2	7%	25µM*	3%[46.1 µM]
Cn1c(=O)n(Cc2ccc(Cl)cc2)c(=O)c2c1nc1n2CCN1Cc1ccco1	7	-1%[38.3 µM]	-7	?	-5%	?
Cc1cc(C)cc(SCc2noc(C(=O)NCC3CCCO3)c2C(=O)O)c1 (stereo not given)	1	-10%[38.3 µM]	-24	0%	-19%	0%[46.1 µM]
CCOC(=O)c1ccc(NC(=O)CSCc2ccco2)cc1	-5	30%[38.3 µM]	11	2.2µM*	-27%	-19%[46.1 µM]
Cc1ccc(OCCN2C(=O)c3ccccc3C2=O)cc1	1	34%[38.3 µM]	?	3%	?	?
O=C(c1cc(-c2ccc3c(c2)OCO3)on1)N1CCOCC1	2	17%[38.3 µM]	-23	-2%	32µM*	14%[46.1 µM]
O=C(OCn1cncn1)c1ccc(Cl)cc1Cl	-6	26%[38.3 µM]	?	-7%	-44%	2%[46.1 µM]
O=C(CSc1nnc(-c2cccs2)o1)N1CCCCC1	2	-8%[38.3 µM]	29	?	25µM*	-14%[46.1 µM]
CCCOC(=O)c1ccc(O)c(OC)c1	.	1%	.	-6%	.	-3%
O=C(O)CCc1c2ccc(=O)c(O)c-2oc2c(O)c(O)ccc12	.	-3%	.	?	2.8µM*	.
COc1ccc(S(=O)(=O)NC(Cc2cnc[nH]2)C(=O)O)cc1 (stereo not given)	.	8%	-11	-8%	-9%	14%
